Source: PubChem BioAssay (National Center for Advancing Translational Sciences (NCATS))
Sampled rows, rich in hits. Any-hit rate of the full collection: about 19%.
uPA surface inh: inhibitors of cell surface uPA generation. AID 540303. hit rate 0.31% among 330,000. Potency, µM (series often up to 38.3 µM), without a hit: at the highest dose activity change, negative = inhibition, hits mostly inhibitors. cell surface uPA generation assay, qHTS; active means well fitted inhibition curve with a large enough effect; inconclusive means small, poorly fitted or top-dose-only effect; inactive means no such curve, though single readings can be large or run the other way; tested in mouse RAW 264.7 cells; further: potency means the concentration at half of the fitted maximal effect; nearly all actives have a fitted effect of over 55% in size
TDP1 cell CPT: growth inhibition of DT40 Tdp1-/-;hTDP1 cells with camptothecin (screen for TDP1 inhibitors); chicken DT40 Tdp1-/-;hTDP1 cells + 20 nM CPT, ATP luminescence, 48 h; Potency, µM (top dose mostly 46.2 µM), for the others: top-dose activity change, negative = growth inhibition, most hits filed as inhibitors; hit rate 12% among 420,000; AID 686979; further: potency means the concentration at half of the fitted maximal effect; nearly all actives have a fitted effect of over 55% in size
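Chicken DT40 Tdp1-/- cells complemented with human TDP1, 400 cells/well, exposed to compounds plus 20 nM camptothecin for at least 48 h at 37 C; viability read as ATP content by CellTiter-Glo luminescence.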
HT1080-NT tox: kills 2HG-producing HT-1080-NT fibrosarcoma cells; hit rate 1.6% among 360,000; AID 686970; HT-1080-NT fibrosarcoma viability, CellTiter-Glo ATP luminescence, 48 h; Potency, µM (titrated, usually from 46.1 µM), for inactives: at the highest dose activity, negative = less viability, most hits filed as cytotoxic;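 further: NT is the 2HG producing partner of a matched IDH1 knockdown line; potency means the concentration at half of the fitted maximal effect; 0% = DMSO-treated cells and -100% = media-only wells without cells; nearly all actives have a fitted effect of over 55% in size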
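Compounds were tested in concentration-response format on HT-1080-NT cells for 48 hours at 37 degrees C. Cell viability came from CellTiter-Glo luminescence; curves were classified by r2, response magnitude and activity.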
DT40 TDP1 no CPT: qHTS for Inhibitors of human tyrosyl-DNA phosphodiesterase 1 (TDP1): qHTS in cells in absence of CPT; DT40 Tdp1-/- hTDP1 cells, no CPT, ATP luminescence, 48 h; Potency, µM (doses to about 46.2 µM), for the others: top-dose activity change, negative = growth inhibition, usual class: inhibitors; hit rate 15% among 420,000; further: potency means the concentration at half of the fitted maximal effect; nearly all actives have a fitted effect of over 55% in size
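Camptothecin absent (DMSO only). Human TDP1-complemented DT40 knockout cells, 400 cells/well, 37 °C for minimum 48 hr; ATP measured via CellTiter-Glo, 30 min dark incubation, luminescence.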
HT1080 IDH1KD tx: HT-1080 IDH1 knockdown cell toxicity (counter line) | Potency, µM (titrated, usually from 46.1 µM), inactives show at the top dose activity, negative = toxicity, usual class: cytotoxic | hit rate 2% among 360,000 | AID 686971 | HT-1080 IDH1 knockdown viability, ATP luminescence, 48 h;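 further: potency means the concentration at half of the fitted maximal effect; 0% = DMSO wells and -100% = cell-free medium wells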
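CellTiter-Glo luminescence after 48 h compound exposure at 37 degrees C of IDH1-knockdown HT-1080 cells in 5% FBS RPMI. %Activity scaled between DMSO wells and cell-free media wells, with curves fitted and assigned curve classes.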
IL1B secr inh: inflammasome signaling inhibition, IL-1 beta readout | THP-1 LPS/ATP IL-1B secretion, AlphaLISA, 16 h; active compounds read low | activity change, % at 57.5 µM | hit rate 4.7% among 360,000; in the data active means activity change below about -50%; inconclusive means mostly about -30% to -49%
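THP-1 cells pretreated 1 hr with compounds (up to 57.5 uM final), then stimulated with LPS (250 ng/mL final) plus ATP (1.25 mM final); secreted IL-1B measured by AlphaLISA after 16 hr, decreased signal indicating inhibition.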
Numbers without * were called inactive; ? = inconclusive; . = no result given; [ ] = dose if it differs, or a comment. Unless noted, the call rests on the fitted dose curve; in most records, active means well fitted curve in the direction sought with a large enough effect; inconclusive means small, poorly fitted or top-dose-only effect, or another doubt; inactive means no such curve, though single readings can be large; an effect the other way counts as inactive or inconclusive. Unless noted, on the % scale 0 is the no-effect control and ±100 the full control effect.

SMILES	uPA surface inh	TDP1 cell CPT	HT1080-NT tox	DT40 TDP1 no CPT	HT1080 IDH1KD tx	IL1B secr inh
CC1S/C(=N/N=C/c2ccco2)N(Cc2ccccc2)C1=O (centres undefined)	?	?	5%	9.2µM*	-19%	-7
N#Cc1c(NC(=O)CSc2nnnn2C2CCCCC2)sc2c1CCCC2	3%	?	9%	16µM*	12%	15
CCCCCCCCSc1nnc(/N=C/N(C)C)s1	-1%	21%	-5%	-4%	3%	16
COc1ccc(/C=C/C(=O)N(C)CC(=O)Nc2cccc(F)c2)cc1S(=O)(=O)N1CCCCC1	?	18µM*	-28%	16µM*	?	4
CC(=O)c1ccc(N2CCN(C(=S)Nc3ccc(Oc4ccccc4)cc3)CC2)cc1	-11%	?	-16%	7.3µM*	?	-66*
COc1ccc(Cl)cc1NC(=O)CN(C)C(=O)c1ccc(N2CCCCCC2)c([N+](=O)[O-])c1	?	16µM*	-1%	23µM*	-17%	-6
CCOC(=O)c1c(C2CC2)csc1NC(=O)COC(=O)CCS(=O)(=O)c1ccc(C)cc1	-14%	12%	11%	6%	17%	0
CCOC(=O)c1c(C)[nH]c(C(=O)CSc2nccc(C)n2)c1C	-4%	20%	0%	-11%	-13%	-11
Cc1cc2oc(C(=O)Nc3ccc(S(=O)(=O)N4CCC(C)CC4)cc3)cc(=O)c2cc1C	.	-3%	.	-8%	.	.
COc1ccc(-c2noc(N3CCC(C(=O)NCc4ccc(F)cc4)CC3)n2)cc1	-3%	-28%	12%	?	3%	26
Cc1cc2c(=O)n(Cc3ccco3)c(SCC(=O)N3CCCc4ccccc43)nc2s1	-24%	?	?	?	-23%	-67*
CCN(c1ccccc1C)S(=O)(=O)c1nnc(NC(=O)c2ccc(OC)c(OC)c2)s1	.	-22%	.	?	.	.
O=C(NCc1ccccc1Cl)c1ccc(CSc2nc3ccncc3[nH]2)cc1	0%	-9%	-4%	?	-17%	-76*
CCc1nc2c(OCc3ccc(C(F)(F)F)cc3)cccn2c1N(C)C(=O)c1ccncc1	.	16µM*	4%	16µM*	10%	8
CN1CCCCC1C(=O)N1CCC(Oc2cccc(CN3CCN(c4ccccn4)CC3)c2)CC1 (centres undefined)	.	12%[9.04 µM]	.	?	.	.
COCc1cccc(-c2csc(C(O)c3cccc(OC)c3)n2)c1 (centres undefined)	.	18µM*	1%	?	-19%	-18
COc1cc(C(CCN2CCCC(C)C2)c2c(OC)cc(OC)c3c2OC(=O)CC3c2ccc(N(C)C)cc2)cc(OC)c1OC (centres undefined)	-1%	?	-3%	?	-1%	-111*
CC1=C(C(=O)NCc2ccccc2C)C2(CCCCCC2)OC1=O	.	?	.	-21%	.	.
O=C(c1ccc(Cl)c(S(=O)(=O)N2CCOCC2)c1)N1CCc2ccccc2C1	-7%	?	0%	?	-13%	-64*
COc1cc(C2CC(=O)Nc3c2c(C)nn3-c2nc(C)cc(C)n2)cc(OC)c1O (centres undefined)	.	-4%	.	-9%	.	.
CCOc1ccc(CNC(=O)CCc2c(C)nn(-c3ccc(N4CCOCC4)nn3)c2C)cc1	.	-16%	.	-14%	.	.
CCCCOc1ccc(C(=O)N/N=C/c2cn[nH]c2-c2ccc(OC)c(OC)c2)cc1	-6%	?	?	?	-17%	-56*
CCC(C)[C@H]1CNC(=S)N1CCC12CC3CC(CC(C3)C1)C2 (some centres undefined)	8%	16µM*	3%	15µM*	5%	1
COc1ccc(Cc2nc3ccc(C(=O)N4CCC(C(N)=O)CC4)cc3o2)cc1	.	1%	6%	17%	7%	-4
NC(=O)c1ccsc1NC(=O)CN1CCN(S(=O)(=O)c2ccccc2C(F)(F)F)CC1	21%	?	-8%	?	7%	35
SMILES	uPA surface inh	TDP1 cell CPT	HT1080-NT tox	DT40 TDP1 no CPT	HT1080 IDH1KD tx	IL1B secr inh
CCN1C(=O)[C@H]2[C@@H](c3ccc(C)cc3)N[C@]3(CCCN(Cc4cccn4C)C3=O)[C@H]2C1=O	.	-15%	-7%	?	-10%	-14
Cc1noc(C)c1C(=O)N1CCC1(C)C(=O)NS(=O)(=O)c1cccc(F)c1 (centres undefined)	.	8%	24%	2%	1%	-17
COc1ccc(CCNC(=O)CN(c2cc(OC)ccc2OC)S(=O)(=O)c2ccccc2)cc1	6%	?	21%	?	-4%	-26
Cc1ccc(OCc2nc(-c3ccc(C(=O)NCCc4ccc(S(N)(=O)=O)cc4)cc3)oc2C)cc1	.	15µM*	.	23µM*	.	.
O=C(NCc1ccncc1)C1Cc2c(-c3ccc4c(c3)OCO4)ccnc2O1 (centres undefined)	.	?	?	13µM*	?	8
O=C(Nc1cccc(Cl)c1)C1CCCN(C2=NS(=O)(=O)c3ccccc32)C1 (centres undefined)	1%	-22%	2%	?	-1%	-12
CC1CC(=O)N(CC(=O)N2CCCC2)c2ccccc2S1 (centres undefined)	.	-6%	12%	-4%	-19%	10
O=C1NC(=S)SC1=Cc1ccc2c(c1)OCO2	3%	1%	0%	-23%	-1%	-2
COc1ccc(C2=Nc3ccccc3N(C(=O)c3ccc(C(F)(F)F)cc3)C2C(=O)Nc2ccc3c(c2)OCCO3)cc1 (centres undefined)	.	7%	-9%	-16%	-18%	2
